Reference: the supplement of paper PMC11732987, “Enantioselective OTUD7B fragment discovery through chemoproteomics screening and high-throughput optimisation” (Communications Chemistry, 2025)

Columns and labels:
Test in all cases: log2 ratio of Biotin-Ahx-Ub-VS probe labelling (fragment/DMSO); higher = less target engagement (more negative = stronger competition), active = hit call of the paper (q ≤ 0.05, log2 ratio ≤ -1)
Conditions in all cases: compound concentration: 200 uM; treatment time: 3 h
USP42 = target: T1, USP42 (UniProt Q9H9J4)
T1 sequence (whole entry): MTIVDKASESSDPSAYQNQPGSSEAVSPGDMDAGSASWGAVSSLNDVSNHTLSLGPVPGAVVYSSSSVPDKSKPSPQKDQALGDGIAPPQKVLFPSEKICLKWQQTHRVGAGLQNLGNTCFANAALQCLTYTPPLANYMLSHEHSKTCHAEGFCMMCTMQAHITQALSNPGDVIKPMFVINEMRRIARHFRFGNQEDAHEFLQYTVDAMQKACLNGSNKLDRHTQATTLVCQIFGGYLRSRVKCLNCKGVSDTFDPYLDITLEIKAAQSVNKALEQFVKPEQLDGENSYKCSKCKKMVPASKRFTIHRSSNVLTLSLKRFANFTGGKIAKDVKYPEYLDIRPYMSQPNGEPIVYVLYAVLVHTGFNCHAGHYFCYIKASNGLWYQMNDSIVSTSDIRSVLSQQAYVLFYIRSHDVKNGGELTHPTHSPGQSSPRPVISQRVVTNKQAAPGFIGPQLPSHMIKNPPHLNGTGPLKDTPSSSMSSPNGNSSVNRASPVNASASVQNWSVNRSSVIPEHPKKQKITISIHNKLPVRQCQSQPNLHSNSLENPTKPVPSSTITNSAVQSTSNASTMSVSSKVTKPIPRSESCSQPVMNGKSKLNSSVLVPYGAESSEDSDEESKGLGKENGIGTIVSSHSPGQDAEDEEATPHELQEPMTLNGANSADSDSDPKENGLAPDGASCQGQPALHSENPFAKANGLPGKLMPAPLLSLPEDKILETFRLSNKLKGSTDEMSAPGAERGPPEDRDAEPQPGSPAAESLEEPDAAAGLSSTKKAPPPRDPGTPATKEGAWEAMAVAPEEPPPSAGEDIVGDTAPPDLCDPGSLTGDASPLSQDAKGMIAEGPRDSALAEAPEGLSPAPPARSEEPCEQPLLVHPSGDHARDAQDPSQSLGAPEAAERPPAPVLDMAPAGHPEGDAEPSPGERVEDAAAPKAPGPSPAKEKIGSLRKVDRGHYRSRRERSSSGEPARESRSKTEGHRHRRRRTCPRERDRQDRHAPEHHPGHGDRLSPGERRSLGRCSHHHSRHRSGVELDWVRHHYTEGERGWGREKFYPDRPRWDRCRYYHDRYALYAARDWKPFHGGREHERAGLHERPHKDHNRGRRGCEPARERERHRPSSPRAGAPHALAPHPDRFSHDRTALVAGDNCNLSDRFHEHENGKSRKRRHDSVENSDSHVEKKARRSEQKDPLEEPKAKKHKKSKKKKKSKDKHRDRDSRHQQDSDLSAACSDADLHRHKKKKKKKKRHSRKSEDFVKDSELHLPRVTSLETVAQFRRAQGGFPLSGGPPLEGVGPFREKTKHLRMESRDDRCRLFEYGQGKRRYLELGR
How it was run: (§1)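 Using Biotin-Ahx-Ub-VS at 0.5 µM final for 1 h, DUBs were labelled in HEK293T lysate (495 µg per sample) that had first been treated in triplicate with fragment at 200 µM or vehicle for 3 h. NeutrAvidin enrichment, LysC and trypsin digestion and diaPASEF LC-MS/MS followed. Spectronaut label-free quantities were global-median-normalised. Values are average log2 fragment/vehicle ratios by unpaired t-test, using proteins with ≥2 unique peptides.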

USP46 = USP46 (UniProt P62068)
USP46, sequence (P62068 whole entry): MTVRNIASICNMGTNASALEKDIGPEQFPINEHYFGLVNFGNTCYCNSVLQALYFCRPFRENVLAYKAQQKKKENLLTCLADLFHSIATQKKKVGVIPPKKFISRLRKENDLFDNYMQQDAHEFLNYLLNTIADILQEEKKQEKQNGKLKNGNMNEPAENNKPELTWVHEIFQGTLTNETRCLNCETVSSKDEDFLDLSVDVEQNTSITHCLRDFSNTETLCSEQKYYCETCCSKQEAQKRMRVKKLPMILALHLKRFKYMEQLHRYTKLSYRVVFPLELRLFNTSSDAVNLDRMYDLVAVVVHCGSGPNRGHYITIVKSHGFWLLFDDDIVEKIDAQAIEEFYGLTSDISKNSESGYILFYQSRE
How it was run: as §1

USP47 = target: T2, USP47 (UniProt Q96K76)
T2 sequence (whole entry): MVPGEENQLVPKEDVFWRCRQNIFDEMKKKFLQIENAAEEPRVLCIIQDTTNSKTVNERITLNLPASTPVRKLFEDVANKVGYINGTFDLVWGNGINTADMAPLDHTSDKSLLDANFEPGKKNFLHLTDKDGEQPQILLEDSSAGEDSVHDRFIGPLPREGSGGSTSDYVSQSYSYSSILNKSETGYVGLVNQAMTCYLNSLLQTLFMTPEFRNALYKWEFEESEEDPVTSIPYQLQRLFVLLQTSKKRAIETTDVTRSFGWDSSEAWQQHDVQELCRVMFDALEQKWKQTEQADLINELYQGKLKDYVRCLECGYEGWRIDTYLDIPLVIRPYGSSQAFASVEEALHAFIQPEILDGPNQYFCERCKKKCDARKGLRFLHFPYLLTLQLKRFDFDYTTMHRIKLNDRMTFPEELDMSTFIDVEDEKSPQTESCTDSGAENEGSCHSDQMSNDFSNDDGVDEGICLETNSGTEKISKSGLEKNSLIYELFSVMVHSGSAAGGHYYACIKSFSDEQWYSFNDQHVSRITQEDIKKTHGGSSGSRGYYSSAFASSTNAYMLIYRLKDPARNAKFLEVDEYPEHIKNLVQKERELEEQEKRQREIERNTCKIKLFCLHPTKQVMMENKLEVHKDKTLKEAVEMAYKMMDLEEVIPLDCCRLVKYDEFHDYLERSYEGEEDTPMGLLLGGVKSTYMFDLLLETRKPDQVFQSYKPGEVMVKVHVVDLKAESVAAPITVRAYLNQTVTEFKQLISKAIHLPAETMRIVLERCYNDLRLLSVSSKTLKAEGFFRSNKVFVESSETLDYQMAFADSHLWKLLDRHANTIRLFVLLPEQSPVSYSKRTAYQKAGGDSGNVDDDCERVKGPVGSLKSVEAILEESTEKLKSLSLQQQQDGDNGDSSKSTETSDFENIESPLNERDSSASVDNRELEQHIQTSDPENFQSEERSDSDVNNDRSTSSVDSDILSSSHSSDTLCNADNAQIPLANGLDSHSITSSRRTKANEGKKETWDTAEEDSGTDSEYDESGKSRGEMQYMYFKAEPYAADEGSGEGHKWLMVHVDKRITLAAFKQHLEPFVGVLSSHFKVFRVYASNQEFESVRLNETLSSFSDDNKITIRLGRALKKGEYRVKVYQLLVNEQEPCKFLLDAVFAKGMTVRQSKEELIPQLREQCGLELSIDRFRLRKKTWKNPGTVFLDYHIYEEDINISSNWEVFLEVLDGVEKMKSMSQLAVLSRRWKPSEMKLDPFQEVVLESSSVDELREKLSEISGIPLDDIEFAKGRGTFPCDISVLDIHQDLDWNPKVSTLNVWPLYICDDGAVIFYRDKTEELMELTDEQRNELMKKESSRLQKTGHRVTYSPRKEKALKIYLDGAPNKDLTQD
How it was run: as §1

USP48 = target: T3, USP48 (UniProt Q86UV5)
T3 sequence (whole entry): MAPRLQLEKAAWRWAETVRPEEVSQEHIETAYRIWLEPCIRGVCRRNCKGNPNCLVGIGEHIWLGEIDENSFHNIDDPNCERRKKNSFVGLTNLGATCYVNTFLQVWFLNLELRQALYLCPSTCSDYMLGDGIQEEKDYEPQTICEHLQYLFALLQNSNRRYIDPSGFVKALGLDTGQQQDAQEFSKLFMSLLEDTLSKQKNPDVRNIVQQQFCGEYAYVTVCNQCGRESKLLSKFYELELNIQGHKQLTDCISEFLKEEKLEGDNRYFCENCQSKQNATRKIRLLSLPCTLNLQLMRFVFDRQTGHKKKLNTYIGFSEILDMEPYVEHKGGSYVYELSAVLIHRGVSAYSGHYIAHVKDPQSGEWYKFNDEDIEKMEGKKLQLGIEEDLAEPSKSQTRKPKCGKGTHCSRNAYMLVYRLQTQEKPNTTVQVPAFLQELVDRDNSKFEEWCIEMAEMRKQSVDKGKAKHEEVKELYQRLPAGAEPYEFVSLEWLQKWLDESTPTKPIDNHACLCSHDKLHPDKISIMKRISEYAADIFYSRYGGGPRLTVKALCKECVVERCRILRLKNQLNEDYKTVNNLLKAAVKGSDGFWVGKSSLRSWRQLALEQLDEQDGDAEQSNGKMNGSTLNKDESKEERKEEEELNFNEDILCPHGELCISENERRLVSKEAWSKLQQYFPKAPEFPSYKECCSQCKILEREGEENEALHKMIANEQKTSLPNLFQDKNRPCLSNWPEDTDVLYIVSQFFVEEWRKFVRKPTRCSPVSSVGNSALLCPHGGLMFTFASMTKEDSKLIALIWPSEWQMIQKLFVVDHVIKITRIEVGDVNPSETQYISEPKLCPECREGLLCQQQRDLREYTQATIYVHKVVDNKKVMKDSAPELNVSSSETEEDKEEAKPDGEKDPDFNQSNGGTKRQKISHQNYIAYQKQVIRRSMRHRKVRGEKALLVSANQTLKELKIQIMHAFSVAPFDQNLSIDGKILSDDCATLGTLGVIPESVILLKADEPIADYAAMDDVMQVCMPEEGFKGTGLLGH
How it was run: as §1

USP5 = target: T4, USP5 (UniProt P45974)
T4 sequence (whole entry): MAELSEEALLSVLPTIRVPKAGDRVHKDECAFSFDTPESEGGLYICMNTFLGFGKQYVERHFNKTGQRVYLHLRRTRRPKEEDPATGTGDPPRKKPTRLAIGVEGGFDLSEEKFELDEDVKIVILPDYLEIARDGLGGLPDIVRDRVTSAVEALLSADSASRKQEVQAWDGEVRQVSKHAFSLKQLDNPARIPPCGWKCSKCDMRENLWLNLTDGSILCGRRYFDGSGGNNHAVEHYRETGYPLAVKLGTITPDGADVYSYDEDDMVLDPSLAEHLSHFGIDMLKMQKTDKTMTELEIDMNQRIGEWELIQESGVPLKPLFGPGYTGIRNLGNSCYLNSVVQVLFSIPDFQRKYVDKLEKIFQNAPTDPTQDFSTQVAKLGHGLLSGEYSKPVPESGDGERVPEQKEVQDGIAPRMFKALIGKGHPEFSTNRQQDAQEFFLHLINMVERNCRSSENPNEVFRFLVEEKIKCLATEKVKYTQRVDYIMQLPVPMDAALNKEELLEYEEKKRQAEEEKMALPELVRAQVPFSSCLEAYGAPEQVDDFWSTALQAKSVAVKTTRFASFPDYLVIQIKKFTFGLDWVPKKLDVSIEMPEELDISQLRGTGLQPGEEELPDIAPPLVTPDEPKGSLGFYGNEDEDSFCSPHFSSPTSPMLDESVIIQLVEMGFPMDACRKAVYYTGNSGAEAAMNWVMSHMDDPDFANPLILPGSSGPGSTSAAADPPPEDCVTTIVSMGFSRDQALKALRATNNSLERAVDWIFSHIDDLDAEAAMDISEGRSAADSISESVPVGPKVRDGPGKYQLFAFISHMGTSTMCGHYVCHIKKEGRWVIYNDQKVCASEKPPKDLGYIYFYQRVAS
How it was run: as §1

USP54 = USP54 (UniProt Q70EL1)
USP54, sequence (Q70EL1 whole entry): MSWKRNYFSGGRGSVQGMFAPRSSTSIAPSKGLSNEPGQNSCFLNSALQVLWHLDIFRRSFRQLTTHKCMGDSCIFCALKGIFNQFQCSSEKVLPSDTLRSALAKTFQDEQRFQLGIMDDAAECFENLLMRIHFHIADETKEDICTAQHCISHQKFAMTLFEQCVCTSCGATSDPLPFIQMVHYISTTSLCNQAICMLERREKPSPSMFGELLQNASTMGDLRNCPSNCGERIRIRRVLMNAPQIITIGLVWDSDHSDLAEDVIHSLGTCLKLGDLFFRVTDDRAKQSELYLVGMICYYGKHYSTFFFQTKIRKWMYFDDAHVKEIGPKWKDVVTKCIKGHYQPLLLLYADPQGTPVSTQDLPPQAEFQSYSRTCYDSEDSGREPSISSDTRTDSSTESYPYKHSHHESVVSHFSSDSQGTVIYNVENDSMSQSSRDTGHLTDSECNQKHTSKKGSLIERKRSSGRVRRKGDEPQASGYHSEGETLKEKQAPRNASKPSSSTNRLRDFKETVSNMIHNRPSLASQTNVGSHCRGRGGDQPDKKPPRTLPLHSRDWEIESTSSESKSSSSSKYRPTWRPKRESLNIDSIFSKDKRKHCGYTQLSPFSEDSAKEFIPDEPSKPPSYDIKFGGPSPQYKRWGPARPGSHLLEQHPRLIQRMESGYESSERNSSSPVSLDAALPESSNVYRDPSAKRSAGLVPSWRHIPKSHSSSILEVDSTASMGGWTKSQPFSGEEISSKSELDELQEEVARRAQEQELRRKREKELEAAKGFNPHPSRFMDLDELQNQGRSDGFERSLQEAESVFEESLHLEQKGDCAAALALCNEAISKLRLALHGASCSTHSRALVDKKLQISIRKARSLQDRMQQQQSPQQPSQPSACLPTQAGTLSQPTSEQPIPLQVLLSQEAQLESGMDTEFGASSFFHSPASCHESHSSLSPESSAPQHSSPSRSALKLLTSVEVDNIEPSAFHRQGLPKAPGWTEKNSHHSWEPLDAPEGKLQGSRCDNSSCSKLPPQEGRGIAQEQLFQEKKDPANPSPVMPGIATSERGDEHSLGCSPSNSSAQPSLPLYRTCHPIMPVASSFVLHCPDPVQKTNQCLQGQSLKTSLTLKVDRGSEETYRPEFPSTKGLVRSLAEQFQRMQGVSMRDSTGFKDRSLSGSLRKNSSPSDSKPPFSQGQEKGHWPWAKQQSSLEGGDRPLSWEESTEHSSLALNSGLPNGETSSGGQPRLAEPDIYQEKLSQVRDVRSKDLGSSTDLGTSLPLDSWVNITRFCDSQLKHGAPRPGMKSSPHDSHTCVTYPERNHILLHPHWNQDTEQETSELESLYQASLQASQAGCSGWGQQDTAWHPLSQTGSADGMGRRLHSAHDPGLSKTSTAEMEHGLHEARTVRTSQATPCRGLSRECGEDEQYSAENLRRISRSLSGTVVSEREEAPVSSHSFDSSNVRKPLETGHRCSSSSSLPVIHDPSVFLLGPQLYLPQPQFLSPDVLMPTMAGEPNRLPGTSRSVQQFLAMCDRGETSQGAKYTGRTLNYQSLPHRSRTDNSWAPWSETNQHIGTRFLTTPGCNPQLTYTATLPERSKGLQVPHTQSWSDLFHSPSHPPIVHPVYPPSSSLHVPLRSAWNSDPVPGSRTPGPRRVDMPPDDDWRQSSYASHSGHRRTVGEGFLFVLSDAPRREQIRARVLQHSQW
How it was run: as §1

USP7 = USP7 (UniProt Q93009)
USP7, sequence (Q93009 whole entry, looked up): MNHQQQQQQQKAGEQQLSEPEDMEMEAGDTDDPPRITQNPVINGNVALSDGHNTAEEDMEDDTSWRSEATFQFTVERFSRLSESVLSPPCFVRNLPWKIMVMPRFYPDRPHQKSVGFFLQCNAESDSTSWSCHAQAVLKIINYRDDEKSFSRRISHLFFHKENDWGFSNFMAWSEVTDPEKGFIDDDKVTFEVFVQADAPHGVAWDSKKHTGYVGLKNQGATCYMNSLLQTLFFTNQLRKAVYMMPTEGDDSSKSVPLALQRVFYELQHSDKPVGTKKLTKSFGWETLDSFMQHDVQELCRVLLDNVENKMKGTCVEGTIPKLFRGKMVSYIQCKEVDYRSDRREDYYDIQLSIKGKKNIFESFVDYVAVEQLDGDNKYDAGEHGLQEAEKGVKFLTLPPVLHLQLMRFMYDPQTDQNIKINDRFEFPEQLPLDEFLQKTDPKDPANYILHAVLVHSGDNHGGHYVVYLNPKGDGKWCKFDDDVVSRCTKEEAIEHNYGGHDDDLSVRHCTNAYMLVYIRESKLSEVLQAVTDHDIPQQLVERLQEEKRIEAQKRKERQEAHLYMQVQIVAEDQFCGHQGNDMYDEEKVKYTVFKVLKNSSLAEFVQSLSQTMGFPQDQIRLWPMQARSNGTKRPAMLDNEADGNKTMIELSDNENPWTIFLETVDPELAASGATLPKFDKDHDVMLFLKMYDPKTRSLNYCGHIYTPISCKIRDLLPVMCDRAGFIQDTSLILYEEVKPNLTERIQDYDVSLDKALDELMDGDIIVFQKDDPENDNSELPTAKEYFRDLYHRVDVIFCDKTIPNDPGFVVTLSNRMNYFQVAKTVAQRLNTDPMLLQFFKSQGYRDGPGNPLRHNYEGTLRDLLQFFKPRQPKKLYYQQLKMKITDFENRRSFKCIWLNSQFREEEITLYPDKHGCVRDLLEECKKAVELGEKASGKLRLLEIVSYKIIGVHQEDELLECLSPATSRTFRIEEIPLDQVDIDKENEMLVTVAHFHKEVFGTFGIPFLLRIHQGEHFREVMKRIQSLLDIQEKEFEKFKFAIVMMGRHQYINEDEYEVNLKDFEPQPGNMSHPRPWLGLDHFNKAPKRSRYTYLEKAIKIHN
How it was run: as §1

USP8 = target: T5, USP8 (UniProt P40818)
T5 sequence (whole entry): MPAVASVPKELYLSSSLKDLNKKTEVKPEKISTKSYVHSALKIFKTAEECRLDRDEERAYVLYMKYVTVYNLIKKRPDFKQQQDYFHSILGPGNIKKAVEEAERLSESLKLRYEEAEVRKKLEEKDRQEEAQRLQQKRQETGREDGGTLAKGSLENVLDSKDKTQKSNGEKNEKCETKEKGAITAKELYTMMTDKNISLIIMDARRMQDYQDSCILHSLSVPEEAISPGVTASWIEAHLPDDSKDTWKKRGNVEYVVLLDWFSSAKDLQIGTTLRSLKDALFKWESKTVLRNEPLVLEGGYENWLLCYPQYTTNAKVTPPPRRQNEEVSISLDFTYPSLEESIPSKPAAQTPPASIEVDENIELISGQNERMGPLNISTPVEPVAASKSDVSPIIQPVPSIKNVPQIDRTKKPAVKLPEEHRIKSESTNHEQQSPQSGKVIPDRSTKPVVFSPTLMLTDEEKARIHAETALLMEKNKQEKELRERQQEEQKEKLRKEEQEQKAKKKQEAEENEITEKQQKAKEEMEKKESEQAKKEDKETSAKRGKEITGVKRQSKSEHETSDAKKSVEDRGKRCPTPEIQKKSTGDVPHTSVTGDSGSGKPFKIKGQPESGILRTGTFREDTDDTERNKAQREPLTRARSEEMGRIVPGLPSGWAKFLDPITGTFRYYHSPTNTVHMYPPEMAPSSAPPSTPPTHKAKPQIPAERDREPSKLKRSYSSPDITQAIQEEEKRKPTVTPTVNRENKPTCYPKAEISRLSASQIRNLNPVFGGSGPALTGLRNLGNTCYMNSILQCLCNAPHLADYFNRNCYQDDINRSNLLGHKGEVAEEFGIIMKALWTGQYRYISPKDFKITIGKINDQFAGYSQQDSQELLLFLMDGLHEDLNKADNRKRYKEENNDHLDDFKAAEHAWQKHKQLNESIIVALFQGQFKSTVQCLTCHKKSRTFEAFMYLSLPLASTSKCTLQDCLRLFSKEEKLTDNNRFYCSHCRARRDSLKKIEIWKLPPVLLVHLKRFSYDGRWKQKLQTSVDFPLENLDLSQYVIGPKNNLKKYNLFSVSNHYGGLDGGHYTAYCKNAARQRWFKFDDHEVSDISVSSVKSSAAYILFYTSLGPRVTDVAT
How it was run: as §1

Measured: log2 ratio of Biotin-Ahx-Ub-VS probe labelling

O=C(CCl)N1CCN2C(=O)CCC2C1 (stereo not drawn)
inactive: USP42 -0.359 | USP46 0.247 | USP47 -0.0244 | USP48 -0.154 | USP5 0.153 | USP54 0.776 | USP7 -0.0819 | USP8 -0.376
